# Bioassay records from PubChem BioAssay.
# ALDH1A1 inh = ALDH1A1 (human) enzyme inhibition; 220,000 compounds, 7.3% hits; Potency, µM (doses to about 75.3 µM), most hits filed as inhibitors; Purified ALDH1A1, NADH fluorescence, propionaldehyde substrate; P00352; active means well fitted inhibition curve with a large enough effect, not every such curve was filed as active; inconclusive means small, poorly fitted or top-dose-only effect, or another doubt; inactive means no such curve, though single readings can be large or run the other way
# Target sequence (P00352 whole entry, looked up): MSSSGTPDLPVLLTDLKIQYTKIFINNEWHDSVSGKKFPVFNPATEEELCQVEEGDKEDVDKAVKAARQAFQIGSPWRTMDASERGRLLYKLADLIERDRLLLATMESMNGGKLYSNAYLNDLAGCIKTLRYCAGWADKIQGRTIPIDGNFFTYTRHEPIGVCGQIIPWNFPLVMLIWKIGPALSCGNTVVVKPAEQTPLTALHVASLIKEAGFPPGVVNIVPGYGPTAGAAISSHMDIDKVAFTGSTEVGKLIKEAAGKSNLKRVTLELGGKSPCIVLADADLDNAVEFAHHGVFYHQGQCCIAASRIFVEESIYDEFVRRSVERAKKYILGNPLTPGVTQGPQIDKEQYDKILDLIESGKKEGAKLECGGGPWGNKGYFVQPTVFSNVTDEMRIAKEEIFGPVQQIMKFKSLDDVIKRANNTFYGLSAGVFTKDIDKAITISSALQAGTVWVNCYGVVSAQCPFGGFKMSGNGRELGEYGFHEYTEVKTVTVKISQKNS
# HttQ103 aggreg = reduces HttQ103-GFP aggregates in PC12 cells. PC12 HttQ103-GFP aggregates, Acumen cytometry, 40 h. Potency, µM (series often up to 46.1 µM), usual class: inhibitors. 220,000 compounds, 1.1% hits; further: nearly all actives have a fitted effect of over 60% in size
#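 Aggregates are detected as GFP objects 1–25 µm with signal 6 STDEV over background in lysates of induced PC12 cells. These carry Huntingtin exon 1 with 103 glutamines fused to GFP under an ecdysone promoter; compounds titrated.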
# HPGD block = inhibitors of human 15-hydroxyprostaglandin dehydrogenase (HPGD) | 150,000 compounds, 4.3% hits | Potency, µM, most hits filed as inhibitors | purified HPGD, NADH fluorescence kinetic, PGE2 substrate | P15428; active means well fitted inhibition curve with a large enough effect, not every such curve was filed as active; inconclusive means small, poorly fitted or top-dose-only effect, or another doubt; inactive means no such curve, though single readings can be large or run the other way
#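 NADH formation kinetics: reaction with 30 uM PGE2 and 1 mM NAD+ (final), 20 nM enzyme, Tris-HCl pH 8 with Tween 20, after 15 min compound preincubation at room temperature. Fluorescence change, last versus first of five reads.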
# KinaseGlo FLuc = Kinase-Glo luciferase inhibition (counter-screen); Kinase-Glo luciferase, ATP luminescence, 8 min; Potency, µM (doses to about 38.3 µM), actives largely listed as inhibitors; 200,000 compounds, 0.28% hits; AID 1379; further: nearly all actives have a fitted effect of over 60% in size
#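 Light output from Kinase-Glo luciferase with luciferin and 10 uM ATP in 50 mM imidazole pH 7.2, KCl, MgCl2, Tween 20, BSA; compound pin-delivered, 8-min ambient incubation, then luminescence read.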
# LMNA splice mod = LMNA splicing modulation. HeLa LMNA splicing GFP/RFP minigene ratio, 48 h. Potency, µM (titrated, usually from 46.1 µM), usual class: inhibitors. 200,000 compounds, 0.01% hits. AID 1487; active means well fitted inhibition curve with a large enough effect in the signal ratio, with a control signal flat, not every such curve was filed as active; inconclusive means small, poorly fitted or top-dose-only effect, or effect the other way, or a change in a side signal; the % refers to the signal ratio
#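 Read-out is the ratio of GFP to DsRed2 object intensity, acquired by 488 nm laser-scanning cytometry on HeLa lamin A-EGFP minigene reporter cells. Compound incubation 48 hrs at 37 °C in Opti-MEM with 2% FBS; DMSO 0.5% final.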
# HTT ATP protect = cytoprotection in Huntington HTT-Q103 PC12 cell model | PC12 HTT-Q103 induced, cytoprotection, ATP luminescence, 40 h | Potency, µM (doses to about 56.4 µM), most hits filed as activators | 230,000 compounds, 0.14% hits | AID 1471; further: nearly all actives have a fitted effect of over 45% in size
#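 ATP quantification (ATPlite) reports survival of PC12 cells in which tebufenozide, 100 nM final, switches on Htt exon 1 with 103 glutamines linked to GFP; compounds are titrated.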
# Numbers stand for hits; i = inactive; ? = inconclusive; nt = no result given; [ ] = another dose, or the depositor's remark. Shown are actives, neighbours in structure and some others; about 9% of the full set was active somewhere. Unless noted, the call rests on the fitted dose curve; in most records, active means well fitted curve in the direction sought with a large enough effect; inconclusive means small, poorly fitted or top-dose-only effect, or another doubt; inactive means no such curve, though single readings can be large; an effect the other way counts as inactive or inconclusive.
SMILES,ALDH1A1 inh,HttQ103 aggreg,HPGD block,KinaseGlo FLuc,LMNA splice mod,HTT ATP protect
CCC(C)(C)n1nnnc1C(c1cccs1)N1CCc2ccccc21 (stereo not given),14µM,?,i,i,?,i
CCC(=O)CCC(=O)c1ccc2ccccc2c1,?,i,i,i,i,i[10 µM]
Cc1cccc(NC(=O)c2cc(NC(=O)C3CCCCC3C(=O)O)ccc2N2CCCCC2)c1 (stereo not given),18µM,i,i,i,i,i[0.074 µM]
CCCc1ccc(C(=O)N2CCN(c3ccccc3OCC)CC2)cc1,i,i,i,i,i,i[10 µM]
CCCC(C)NC(=O)c1ccc(F)cc1 (stereo not given),39.8µM,i,?,i,i,i
N#Cc1cc([N+](=O)[O-])ccc1NCCN1CCOCC1,i,i,nt,i,i,i[10 µM]
CN1CCN(C(=O)c2ccc3c(c2)OCCO3)CC1,i,i,16µM,i,i,i[10 µM]
COc1ccc(S(=O)(=O)N2CCC(C(=O)NCc3cccc(OC)c3)CC2)cc1,i,i,i,i,i,i
CCOc1ccc(NC(=S)NNc2ccnc3cc(Cl)ccc23)cc1,3.2µM,i,nt,i,?,i
O=C(OCc1ccc2c(c1)OCO2)c1cccc(S(=O)(=O)N2CCCCC2)c1,7.1µM,i,?,i,i,i
Cc1cc(C)c(-n2[nH]nnc2=S)c(C)c1,22µM,i[9.22 µM],nt,nt,nt,i[10 µM]
COc1cccc2cc(C(=O)N3CCCCC3C)c(=O)oc12 (stereo not given),i,i,16µM,i,i,i[10 µM]
NC(=O)C1CCN(C(=S)NCc2ccc3c(c2)OCO3)CC1,i,i,nt,i,i,i
O=C(N/N=C/c1ccccc1OC(=O)c1ccc2c(c1)OCO2)c1cccc(F)c1,i,2.5µM,i,i,?,i[10 µM]
O=C(Nc1nnc(SCC(=O)N2CCCCC2)s1)C1CCCCC1,?,i,14.1µM,i,i,i[10 µM]
CC1=CC(C)C2C(=O)N(O)C(=O)C2C1 (stereo not given),14µM,i,i,i,i,i
CN(C)CCCN1C(=O)c2cccc3c(Br)ccc(c23)C1=O,22µM,i,nt,i,?,i
CC(=O)Nc1ccc(S(=O)(=O)N[C@H](C(=O)O)C(C)C)cc1,10µM,i,i,i,i,i[10 µM]
COC/C=C/C1=CC2=CC(=O)C(C)(OC(=O)c3cnc4ccccc4n3)C(=O)C2=CN1CCc1ccccn1 (stereo not given),i[13.5 µM],nt,i,i[7.66 µM],i[9.22 µM],i[10 µM]
COc1ccc(NC(=O)C2CCC(N3C(=O)C4C5C=CC(C5)C4C3=O)CC2)cc1 (stereo not given),7.9µM,?,i,i,i,i
NC(=O)NC(=O)CSc1nc(C2CCCCC2)n(-c2ccccc2)n1,i,i,i,i,?,nt
CCOc1ccc(NC(=S)NNC(=S)Nc2cccc(C(F)(F)F)c2)cc1,1.3µM,i[9.22 µM],nt,nt,nt,i[10 µM]
CS(=O)(=O)N1CCC(C(=O)N2CCN(Cc3ccccc3)CC2)CC1,?,i,nt,i,nt,i
COc1ccc(-n2c(C)cc(/C=C3/SC(=S)N(C)C3=O)c2C)cc1,1µM,i,i,i,i,i[10 µM]
CCOC(=O)C(CSCC(=O)c1ccc(Br)cc1)NC(=O)OC(C)(C)C (stereo not given),?,i,i,i,i,i
SMILES,ALDH1A1 inh,HttQ103 aggreg,HPGD block,KinaseGlo FLuc,LMNA splice mod,HTT ATP protect
COc1ccc(S(=O)(=O)n2nc(C)cc2C)c(C)c1C,i,i,i,i,i,i
CCCC(C)NC(=O)c1ccc(-c2ccccc2)cc1 (stereo not given),i,i,nt,nt,nt,i
COc1ccc(OCCn2c(NC(=O)c3ccco3)nc3ccccc32)cc1,i,10µM,i,i,?,i
COc1ccc(Nc2cc(=O)n(C3CCCCC3)c(=O)[nH]2)c(OC)c1,7.1µM,i,i,i,i,i
Nc1nc(SCC(=O)NCc2ccc(F)cc2)[nH]c(=O)c1NC(=O)c1ccc(Cl)cc1,i,i,i,i,i,i[10 µM]
C=CCn1c(O)c(N=NC(=S)Nc2cccc(OC)c2)c2ccccc21,?,?,i,i,?,nt
COC(=O)c1ccc2nc(NC(=O)C(C)(C)C)sc2c1,i,i,nt,i,i[9.22 µM],i
O=C(COC(=O)c1ccc([N+](=O)[O-])o1)Nc1cccc(S(=O)(=O)N2CCOCC2)c1,1µM,i,i,i,i,i[10 µM]
